Hits are enriched below; roughly 2.6% of the tested compounds scored in any of these assays.
A549 viability: A549 cytotoxicity, counter-screen for Nrf2 inhibitors | Potency, µM (top dose mostly 46 µM), without a hit: at the top dose activity change, negative = cytotoxicity, usual class: inhibitors | 0.16% of 390,000 active | A549 ARE-Fluc cells, CellTiter-Fluor viability, 18-24 h | AID 504648; further: potency means the concentration at half of the fitted maximal effect; on the % scale 0 is the no-effect control and ±100 the full control effect
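A549 ARE_Fluc cells in 5% FBS OPTI-MEM were exposed to compounds in concentration-response for 18-24 h at 37 deg C. Viability was read by CellTiter-Fluor fluorescence (Ex 405/Em 525) after 30 min, before the luciferase read.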
CCT chaperon mod: changes cytosolic chaperonin activity; purified chaperonin ATPase assay, HTRF ADP detection, 30 min; activity change, % (no concentration beside the values), hits read low; 0.3% of 360,000 active; AID 651819; in the data active means activity change below about -30%; further: on the % scale 0 is the no-effect control and ±100 the full control effect
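Nucleotide hydrolysis assay: TRiC at 20–40 nM final (set by batch activity) with 10 uM ATP, 30 min at 37 °C, in presence of 76 uM compound. Detection by competitive ADP HTRF, 30 min ambient.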
Nrf2 block: Nrf2 pathway inhibition; A549 ARE-Fluc reporter, luciferase luminescence, 18-24 h; Potency, µM (doses to about 46 µM), for inactives: at the top dose activity change, negative = inhibition, hits mostly inhibitors; 2.1% of 360,000 active; further: potency means the concentration at half of the fitted maximal effect; on the % scale 0 is the no-effect control and ±100 the full control effect; nearly all actives have a fitted effect of over 60% in size
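Two sequential reads on A549 ARE_Fluc cells exposed to compound for 18-24 h: a CellTiter-Fluor fluorescence read for viability, then a luciferase luminescence read for Nrf2/ARE activity.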
Nrf2 activator: activators of Nrf2 (ARE) signaling; AREc32 ARE-luciferase reporter (MCF7-derived line), luminescence, 24 h; Potency, µM (series often up to 46.1 µM), for inactives: at the highest dose activation, hits mostly activators; 0.31% of 410,000 active; AID 624171; further: potency means the concentration at half of the fitted maximal effect; % of control where 0% means no effect; nearly all actives have a fitted effect of over 65% in size
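ARE-driven firefly luciferase activity in AREc32 cells measured after a 24 hr compound exposure at 37 deg C, using Steady-Glo reagent and a 30 min room-temperature hold.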
A-T KAP1 phos: candidate therapy for ataxia-telangiectasia; 0.19% of 320,000 active; F2112 A-T fibroblasts, KAP-1 phosphorylation AlphaLISA; neocarzinostatin DNA damage 30 min before lysis; Potency, µM (highest dose often 57.5 µM), without a hit: at the highest dose activation, actives largely listed as activators; further: potency means the concentration at half of the fitted maximal effect; % of control where 0% means no effect; nearly all actives have a fitted effect of over 45% in size
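hTERT-immortalized A-T patient fibroblasts (F2112), 500 cells/well in OPTI-MEM, 1% FBS, got compounds for 60 min, then NCS for 30 min at 37C. Lysates were then assayed for phospho-KAP-1 by AlphaLISA (anti-pKAP1 donor, anti-KAP1 acceptor beads), 6 hr at 25C.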
TCR act: activates T cell receptor signaling; Potency, µM (top dose mostly 9.22 µM), for inactives: top-dose activation of IL-2 secretion, most hits filed as activators; primary human leukocytes, anti-CD3, IL-2 HTRF, 48 h; 330,000 tested, under 10 active; further: % of control where 0% means no effect
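IL-2 release read by HTRF sandwich (Eu cryptate donor, d2 acceptor, 665 nm emission) after 48 hr exposure of primary human leukocytes to compound together with anti-CD3 beads in the absence of co-stimulatory signals.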
Active calls of the source: *; ? = inconclusive; nt = no result given; ! = a repeat was not active; [ ] = dose if it differs, or a comment. Unless noted, the call rests on the fitted dose curve; in most records, active means well fitted curve in the direction sought with a large enough effect; inconclusive means small, poorly fitted or top-dose-only effect, or another doubt; inactive means no such curve, though single readings can be large; an effect the other way counts as inactive or inconclusive.

SMILES | A549 viability | CCT chaperon mod | Nrf2 block | Nrf2 activator | A-T KAP1 phos | TCR act
O=C(COCc1cc(-c2cccs2)on1)Nc1cc(Cl)ccc1O | 0% | nt | -11% | 3.5µM* | nt | nt
Cc1nn(-c2ccccc2)c(Cl)c1/C=N/NC(=O)CCNc1n[nH]c(=O)[nH]c1=O | -3% | -1 | 8% | 2% | 20µM* | -4%
C[C@@H](C(=O)N1CCN(C(=O)OC(C)(C)C)CC1)n1cc(-c2cn([C@@H](C)C(=O)N3CCN(C(=O)OC(C)(C)C)CC3)nn2)nn1 | nt | nt | nt | nt | 22µM* | nt
Cc1cccc(-c2noc(CCCC(=O)NC3CCCC3)n2)c1 | 2% | 0 | 9.2µM* | 1% | -7% | 4%
CC1CCCC(NC(=O)COC(=O)c2ccc([N+](=O)[O-])o2)C1C (stereo not given) | 0% | -64* | 0% | 9% | -18% | -8%
O=C1c2ccccc2S(=O)(=O)N1Cc1nc2ccccc2s1 | -4% | 3 | 13µM* | -1% | 5% | 2%
Cc1nn(CC(=O)N2CCC(C)CC2)c(=O)c2cccn12 | 4% | -55* | ? | -1% | 3% | -10%
Cc1ccc(C)c(N2CCN(S(=O)(=O)c3ccc4[nH]c5c(c4c3)CCCC5)CC2)c1 | -2% | nt | 8% | 0% | nt | nt
COc1cccc(C2C(C(=O)Nc3nc4ccccc4s3)=C(C)NC3=C2C(=O)CC(C)(C)C3)c1OC (stereo not given) | -15% | -6 | 16µM* | -1% | -1% | -6%
O=C(C1=C[C@H](c2ccc(C(F)(F)F)cc2)C[C@H](OCc2ccc(CO)cc2)O1)N1CCN(Cc2ccc3c(c2)OCO3)CC1 | ? | -2 | ? | 5% | -15% | 7%
CCOc1ccc(C(=O)N2CCN(Cc3cc(=O)n4nc(-c5cccc(OC)c5)sc4n3)CC2)cc1 | -8% | nt | nt | 9% | nt | nt
COc1ccc(C2Nc3ccccc3C(=O)N2Cc2cccc(-c3ccccc3)c2)cc1COc1ccc(NC(C)=O)cc1 (stereo not given) | 1% | nt | ? | nt | nt | nt
Cc1ccccc1NS(=O)(=O)c1ccc(C(=O)N2CCN(c3ccccc3O)CC2)cc1 | -14% | -4 | ? | 1% | 9% | 3%
COc1ccc(C(=S)N2CCN(c3ccccc3Cl)CC2)cc1OC | -3% | 1 | -16% | -1% | 18% | 0%
Cc1cccc(C)c1-n1cccc1/C=C1\SC(=S)N(c2cccc(C(=O)O)c2)C1=O | -21% | 0 | 1% | 3% | -4% | -3%
CC(C)(C)c1ccc(C(=O)CCCSC2=C(C#N)C(c3ccco3)C3=C(CCCC3=O)N2)cc1 (stereo not given) | 21µM* | -2 | 21µM* | 3% | 3% | 4%
CC1(C)O[C@@H]2C[C@H]3[C@@H]4C[C@H](F)C5=CC(=O)C=C[C@]5(C)[C@H]4[C@@H](O)C[C@]3(C)[C@]2(C(=O)CO)O1 | -11% | -3 | ? | -1% | 7% | 1%
N#Cc1ccc(OCc2nnc(SCC(=O)N3CCCc4ccccc43)n2-c2ccccc2)cc1 | 0% | 0 | -11% | 3% | -2% | 1%
CN1CCN([C@@H]2CS(=O)(=O)N[C@H]2COCc2ccccc2)CC1 | nt | 1 | nt | -1% | nt | nt
Cc1csc2nc(O)c(C(=O)NC3CCCCCC3)c(=O)n12 | -9% | -35* | ? | 0% | 4% | 5%
CCOC(=O)Cc1csc(NC(=O)CSc2ncnc3c2cnn3-c2ccccc2Cl)n1 | -7% | 1 | 21µM* | 13% | 3% | -1%
CCn1c(Oc2cccc(Br)c2)nc2c1c(=O)n(C)c(=O)n2C | -1% | -44* | -24% | 0% | 6% | 5%
CC(C)(C)OC(=O)N(CCc1ccccc1)Cc1ccccc1OCc1cccc(NC(=O)C2CCCC2)c1 | 0% | 1 | -5% | 5% | nt | 16%
CC(=O)Nc1sc(N/N=C/c2ccccc2)nc1-c1ccc(C)cc1 | -4% | -3 | 12% | 5% | 1% | 2%
CC(=O)Nc1ccc(NC(=O)CSc2nnnn2-c2ccc(F)cc2)cc1 | 1% | 1 | -2% | ? | 3.2µM* | 2%
SMILES | A549 viability | CCT chaperon mod | Nrf2 block | Nrf2 activator | A-T KAP1 phos | TCR act
O=C(c1ccc2c(=O)n(C3CCCC3)c(=S)[nH]c2c1)N1CCCCCC1 | -22% | -2 | 16µM* | -1% | 0% | 0%
CC(C)(C)c1nn(-c2ccccc2)c2[nH]c(=O)c(CNCc3ccc4c(c3)OCO4)cc12 | 8% | -3 | ? | 14% | nt | 1%
Nc1nonc1N/N=C/c1c(O)ccc2ccccc12 | 7% | -2 | 23% | 7.9µM* | 3% | nt
O=C(Nc1ccccc1)N1CCN(Cc2ccc(Cl)cc2)CC1 | -2% | 1 | 0% | 3% | 0% | 8%
O=C1Cc2cc(S(=O)(=O)N3CCN(c4ccc(Br)cc4)CC3)ccc2N1 | 5%[92.2 µM] | nt | -15%[92.2 µM] | nt | nt | nt
COc1ccc(-c2csc(NC(=O)c3ccccc3NS(=O)(=O)c3ccc(C)cc3)n2)cc1 | ? | 1 | 16µM* | 6% | -5% | -4%[46.1 µM]
O=C(NCc1ccc(Cl)cc1)N1CCN(Cc2ccccc2)CC1 | -15% | -6 | 23µM* | 0% | 5% | nt
CCOc1ccc(CNC(=O)C(C)n2ncn3cccc3c2=O)cc1 (stereo not given) | -1% | nt | ? | -1% | nt | nt
CC(=O)NC(=S)Nc1sc2c(c1C#N)CCCCC2 | -6% | -31* | ? | 6% | -3% | -2%[46.1 µM]
CCCCCN(C(=O)COC(=O)c1ccc(C)cc1)c1c(N)n(CCCC)c(=O)[nH]c1=O | 2% | 0 | ? | -1% | 2% | 4%
CCOC(=O)C1=C(O)C(=O)N(Cc2ccccc2)C1 | -1% | -2 | 2% | 0% | 1.1µM* | 4%
CN(c1ccc(C(=O)Nc2cccc(O)c2)cc1)S(=O)(=O)c1ccccc1 | -3% | -4 | 6% | 5% | 8% | 3%
O=c1cc2oc3cc(O)c(O)cc3c(-c3ccccc3O)c-2cc1O | -18% | 0 | ? | ? | -8% | 2%
COc1ccc(-c2nc(SCC(=O)Nc3ccccc3)c(-c3ccc(F)cc3)[nH]2)cc1OC | ? | nt | 15µM* | 0% | nt | nt
CCCN(CCC)C(=O)Cn1c(SCc2cccc(F)c2)nc2cccnc21 | -2% | nt | -20% | 0% | nt | nt
CCCNC(=O)c1ccc2c(c1)C1C3CCC(C3)C1C(c1ccccc1)N2 (stereo not given) | ? | -2 | 21µM* | 0% | 3% | -2%
Cc1noc(C)c1NC(=O)N(C)C[C@@H]1Oc2ncc(Br)cc2C(=O)N([C@H](C)CO)C[C@@H]1C | nt | -4 | nt | 0% | nt | nt
CCCCCCSc1cccc(-c2nc3cc(C)ccn3c2NCc2ccccc2)c1 | -7% | -1 | 6% | -1% | 20µM* | 3%
CN(C)CCOC(c1ccc(Cl)cc1)c1ccccn1 (stereo not given) | 2% | -51*! | 31% | 3% | 4% | 0%

Screening results as filed in PubChem.
